{
  "source": "PubChem BioAssay (Tox21)",
  "key": {"[1]": {"experiment": "qHTS assay to identify small molecule antagonists of the glucocorticoid receptor (GR) signaling pathway - cell viability counter screen (AID 720693); note: nearly all actives have a fitted effect of over 55% in size"}, "[2]": {"experiment": "qHTS assay for identifying genotoxic compounds that show differential cytotoxicity against isogenic chicken DT40 cell lines with known DNA damage response pathways - wild type cell line (AID 743012); note: nearly all actives have a fitted effect of over 60% in size", "method_in_brief": "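Wild-type DT40 cells (300/well) exposed to compounds for 40 hours at 37 C/5% CO2. Viability read by CellTiter-Glo luminescence after 30 min at room temperature.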"}, "[3]": {"experiment": "qHTS assay for identifying genotoxic compounds that show differential cytotoxicity against isogenic chicken DT40 cell lines with known DNA damage response pathways - Rev3 mutant cell line (AID 743014); note: nearly all actives have a fitted effect of over 55% in size"}, "[4]": {"experiment": "qHTS assay for identifying genotoxic compounds that show differential cytotoxicity against isogenic chicken DT40 cell lines with known DNA damage response pathways - Rad54/Ku70 mutant cell line (AID 743015); note: nearly all actives have a fitted effect of over 60% in size"}, "[5]": {"experiment": "qHTS assay to identify small molecule antagonists of the androgen receptor (AR) signaling pathway - cell viability counter screen (AID 743033; note: nearly all actives have a fitted effect of over 45% in size)"}, "[6]": {"experiment": "qHTS assay to identify small molecule antagonists of the androgen receptor (AR) signaling pathway using the MDA cell line - cell viability counter screen (AID 743041; note: nearly all actives have a fitted effect of over 45% in size)", "method_in_brief": "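Same-well cytotoxicity was assessed by CellTiter-Fluor in MDA-kb2 AR-luc cells after 16 h of compound treatment under R1881 agonism.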"}, "[7]": {"experiment": "qHTS assay to identify small molecule antagonists of the thyroid receptor (TR) signaling pathway - cell viability counter screen (AID 743064); note: nearly all actives have a fitted effect of over 50% in size", "method_in_brief": "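Plate GH3.TRE-Luc cells; incubate 4 h at 37 °C; add compound, then T3 to 1 nM final; incubate 23.5 h; add CellTiter-Fluor; incubate 30 min at 37 °C, 5% CO2; read fluorescence.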"}},
  "note": "Where “and” joins values, the source holds several entries; their conditions need not be identical. Equal entries are not always repeated. Records with an inconclusive call do not appear. Entries that show only a call come without a potency. Values without a mark were called inactive. Calls of active or inactive are those of the source. Calls come from the whole dose curve; as a rule, active = well fitted curve in the direction sought with a large enough effect in the repeat runs; inconclusive = weak or mixed curves; inactive = no such curve, though single readings can be large; an effect the other way counts as inactive or inconclusive. Potency is the fitted concentration of half-maximal effect.",
  "data": [
    {"smiles": "CCC(C)O", "note": "(stereo not given)", "values": [
      {"measurement": "Potency", "setting": "[1]", "result": "inactive"},
      {"measurement": "Potency", "setting": "[2]", "result": "inactive"},
      {"measurement": "Potency", "setting": "[3]", "result": "inactive"},
      {"measurement": "Potency", "setting": "[4]", "result": "inactive"},
      {"measurement": "Potency", "setting": "[5]", "result": "inactive"},
      {"measurement": "Potency", "setting": "[6]", "result": "inactive"}
    ]},
    {"smiles": "C=C1[C@H]2CC[C@@H]3[C@H]2C(C)(C)CCC[C@]13C", "values": [
      {"measurement": "Potency", "setting": "[1]", "result": "inactive"},
      {"measurement": "Potency", "setting": "[2]", "result": "inactive"},
      {"measurement": "Potency", "setting": "[3]", "result": "inactive"},
      {"measurement": "Potency", "setting": "[4]", "result": "inactive"},
      {"measurement": "Potency", "setting": "[5]", "result": "inactive"},
      {"measurement": "Potency", "setting": "[6]", "result": "inactive"}
    ]},
    {"smiles": "Brc1c2ccccc2c(Br)c2ccccc12", "values": [
      {"measurement": "viability change, negative = cytotoxic", "setting": "[1]", "result": "-12.6% [at 7.04 µM]"},
      {"measurement": "activity change, negative = cytotoxicity", "setting": "[2]", "result": "2.6% [at 8.52 µM]"},
      {"measurement": "activity, negative = cytotoxicity", "setting": "[3]", "result": "2.95% [at 8.53 µM]"},
      {"measurement": "activity change, negative = cytotoxicity", "setting": "[4]", "result": "3.28% [at 8.55 µM]"},
      {"measurement": "activity change, negative = cytotoxicity", "setting": "[5]", "result": "0.327% [at 7.04 µM]"},
      {"measurement": "viability change, negative = cytotoxic", "setting": "[6]", "result": "2.16% [at 8.47 µM]"},
      {"measurement": "activity change, negative = cytotoxic", "setting": "[7]", "result": "6.61% [at 8.44 µM]"}
    ]},
    {"smiles": "Cc1c(N)cccc1[N+](=O)[O-]", "values": [
      {"measurement": "Potency", "setting": "[1]", "result": "inactive"},
      {"measurement": "Potency", "setting": "[2]", "result": "inactive"},
      {"measurement": "Potency", "setting": "[3]", "result": "inactive"},
      {"measurement": "Potency", "setting": "[4]", "result": "inactive"},
      {"measurement": "Potency", "setting": "[5]", "result": "inactive"},
      {"measurement": "Potency", "setting": "[6]", "result": "inactive"}
    ]},
    {"smiles": "CCCCC(CC)COC(=O)CCCCCCCCC(=O)OCC(CC)CCCC", "note": "(stereo not given)", "values": [
      {"measurement": "Potency", "setting": "[1]", "result": "inactive"},
      {"measurement": "Potency", "setting": "[2]", "result": "inactive"},
      {"measurement": "Potency", "setting": "[3]", "result": "inactive"},
      {"measurement": "Potency", "setting": "[4]", "result": "inactive"},
      {"measurement": "Potency", "setting": "[5]", "result": "inactive"},
      {"measurement": "Potency", "setting": "[6]", "result": "inactive"},
      {"measurement": "Potency", "setting": "[7]", "result": "inactive"}
    ]},
    {"smiles": "CC(C)O.CC(C)O.CCOC(=O)/C=C(\\C)O.CCOC(=O)/C=C(\\C)O.[Ti]", "values": [
      {"measurement": "Potency", "setting": "[1]", "result": "inactive"},
      {"measurement": "Potency", "setting": "[2]", "result": "inactive"},
      {"measurement": "Potency", "setting": "[3]", "result": "inactive"},
      {"measurement": "Potency", "setting": "[4]", "result": "inactive"},
      {"measurement": "Potency", "setting": "[5]", "result": "inactive"},
      {"measurement": "Potency", "setting": "[6]", "result": "inactive"},
      {"measurement": "Potency", "setting": "[7]", "result": "inactive"}
    ]},
    {"smiles": "CN1CCC(N(Cc2cccs2)c2ccccc2)CC1", "values": [
      {"measurement": "Potency", "setting": "[1]", "result": "inactive"},
      {"measurement": "Potency", "setting": "[2]", "result": "9.44 µM (active)"},
      {"measurement": "Potency", "setting": "[3]", "result": "11.9 µM (active)"},
      {"measurement": "Potency", "setting": "[4]", "result": "10.6 µM (active)"},
      {"measurement": "Potency", "setting": "[5]", "result": "inactive"},
      {"measurement": "Potency", "setting": "[6]", "result": "inactive"}
    ]},
    {"smiles": "C=CC(=O)OCCOCCOCCOCCOC(=O)C=C", "values": [
      {"measurement": "Potency", "setting": "[1]", "result": "49.2 µM (active) and 48.5 µM (active)"},
      {"measurement": "Potency", "setting": "[2]", "result": "13.8 µM (active) and 12.1 µM (active)"},
      {"measurement": "Potency", "setting": "[3]", "result": "8.68 µM (active) and 6.06 µM (active)"},
      {"measurement": "Potency", "setting": "[4]", "result": "12.3 µM (active) and 9.6 µM (active)"},
      {"measurement": "Potency", "setting": "[5]", "result": "24.7 µM (active)"},
      {"measurement": "Potency", "setting": "[6]", "result": "30.4 µM (active)"},
      {"measurement": "Potency", "setting": "[7]", "result": "15.4 µM (active) and 17.1 µM (active)"}
    ]},
    {"smiles": "ClCCOCCOCCCl", "values": [
      {"measurement": "Potency", "setting": "[1]", "result": "inactive"},
      {"measurement": "Potency", "setting": "[2]", "result": "inactive"},
      {"measurement": "Potency", "setting": "[3]", "result": "inactive"},
      {"measurement": "Potency", "setting": "[4]", "result": "inactive"},
      {"measurement": "Potency", "setting": "[5]", "result": "inactive"},
      {"measurement": "Potency", "setting": "[6]", "result": "inactive"},
      {"measurement": "Potency", "setting": "[7]", "result": "inactive"}
    ]},
    {"smiles": "COc1cc(Cl)ccc1Oc1ccc(Cl)cc1Cl", "values": [
      {"measurement": "Potency", "setting": "[1]", "result": "inactive"},
      {"measurement": "Potency", "setting": "[2]", "result": "inactive"},
      {"measurement": "Potency", "setting": "[3]", "result": "inactive"},
      {"measurement": "Potency", "setting": "[4]", "result": "inactive"},
      {"measurement": "Potency", "setting": "[5]", "result": "inactive"},
      {"measurement": "Potency", "setting": "[6]", "result": "inactive"}
    ]},
    {"smiles": "CN(C)CCN(Cc1ccccc1)c1ccccn1", "values": [
      {"measurement": "Potency", "setting": "[1]", "result": "inactive"},
      {"measurement": "Potency", "setting": "[2]", "result": "inactive"},
      {"measurement": "Potency", "setting": "[3]", "result": "inactive"},
      {"measurement": "Potency", "setting": "[4]", "result": "inactive"},
      {"measurement": "Potency", "setting": "[5]", "result": "inactive"},
      {"measurement": "Potency", "setting": "[6]", "result": "inactive"}
    ]},
    {"smiles": "CCOC(=O)C1=C[C@]2(CC)CCCN3CCc4c(n1c1ccccc41)[C@@H]32", "values": [
      {"measurement": "Potency", "setting": "[1]", "result": "inactive"},
      {"measurement": "Potency", "setting": "[2]", "result": "10.6 µM (active) and 6.68 µM (active)"},
      {"measurement": "Potency", "setting": "[3]", "result": "10.6 µM (active) and 9.44 µM (active)"},
      {"measurement": "Potency", "setting": "[4]", "result": "16.8 µM (active) and 10.6 µM (active)"},
      {"measurement": "Potency", "setting": "[5]", "result": "inactive"},
      {"measurement": "Potency", "setting": "[6]", "result": "inactive"},
      {"measurement": "Potency", "setting": "[7]", "result": "9.44 µM (active)"}
    ]},
    {"smiles": "CC1CCC(=O)C1=O", "note": "(stereo not given)", "values": [
      {"measurement": "Potency", "setting": "[1]", "result": "inactive"},
      {"measurement": "Potency", "setting": "[2]", "result": "inactive"},
      {"measurement": "Potency", "setting": "[3]", "result": "inactive"},
      {"measurement": "Potency", "setting": "[4]", "result": "inactive"},
      {"measurement": "Potency", "setting": "[5]", "result": "inactive"},
      {"measurement": "Potency", "setting": "[6]", "result": "inactive"},
      {"measurement": "Potency", "setting": "[7]", "result": "inactive"}
    ]}
  ]
}
